Source: PubChem BioAssay (Tox21)
Where “and” joins values, the source holds several entries; their conditions need not be identical. Equal entries are not always repeated. Inconclusive results are not listed. Where a call stands in place of a potency, no number is given. The source holds several records for some structures; these can differ, active in one and inactive in another. Calls of active or inactive are those of the source. Unless noted, the call rests on the fitted dose curve; in most records, active means well fitted curve in the direction sought with a large enough effect in the repeat runs; inconclusive means weak or mixed curves; inactive means no such curve, though single readings can be large; an effect the other way counts as inactive or inconclusive.

Legend:
[1] = qHTS assay for small molecule agonists of the p53 signaling pathway (AID 651631; calls by dose curve; further: nearly all actives have a fitted effect of over 15% in size; further: potency means the concentration at half of the fitted maximal effect)
How it was run: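 Quantitative high-throughput format: 4,000 p53RE-bla HCT-116 cells/well, 5 h pre-incubation, 16 h compound exposure at 37 °C, 2 h room-temperature substrate step, fluorescence intensity measured.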

[2] = qHTS assay for small molecules that induce genotoxicity in human embryonic kidney cells expressing luciferase-tagged ATAD5 (AID 651632); further: nearly all actives have a fitted effect of over 15% in size; further: potency means the concentration at half of the fitted maximal effect
How it was run: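 Luminescence read-out: after 16 hr compound exposure at 37C, ATAD5-luciferase HEK293T cells received Amplite, 30 min RT, then CCD imaging. A rise in signal marks genotoxic stress.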

[3] = qHTS assay for small molecule agonists of the p53 signaling pathway - cell viability (AID 651633; calls by dose curve; further: nearly all actives have a fitted effect of over 30% in size; further: potency means the concentration at half of the fitted maximal effect)
How it was run: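 Viability counter-read: CellTiter-Glo luminescence (30 min, room temperature) in the same p53RE-bla plates. These plates had been exposed to compounds for 16 h at 37 C.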

[4] = qHTS assay for small molecules that induce genotoxicity in human embryonic kidney cells expressing luciferase-tagged ATAD5 - cell viability (AID 651634; calls by dose curve; further: nearly all actives have a fitted effect of over 25% in size; further: potency means the concentration at half of the fitted maximal effect)
How it was run: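 HEK293T ATAD5-luc cells, 2,000/well; compound 15.5 hr, 37C/5% CO2; CellTiter-Fluor 30 min, 37C; fluorescence read.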

[5] = qHTS assay for small molecule disruptors of the mitochondrial membrane potential - cell viability (AID 720634; calls by dose curve; further: nearly all actives have a fitted effect of over 20% in size; further: potency means the concentration at half of the fitted maximal effect)
How it was run: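 Luminescence from CellTiter-Glo (ATP content) gave viability in HepG2 cells, read in the same wells as the MMP dye assay after 1 hr compound exposure at 37 C.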

[6] = qHTS assay for small molecule disruptors of the mitochondrial membrane potential (AID 720635); further: potency means the concentration at half of the fitted maximal effect
How it was run: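 Mitochondrial membrane potential tracked with Mito-MPS dye, red aggregates (ex 540/em 590 nm) against green monomers (ex 490/em 535 nm). Compound treatment 1 hr at 37C, dye 30 min in HepG2.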

[7] = qHTS assay to test for compound auto fluorescence at 590 nm (red) in HepG2 cells (AID 720674)
How it was run: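 We screened compounds on adherent HepG2 cells, incubating them for an hour at 37 C in 5% CO2 before reading emission at 590 nm under 540 nm excitation; values reflect equivalence to Rose Bengal sodium fluorescence.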

[8] = qHTS assay to test for compound auto fluorescence at 535 nm (green) in HepG2 cells (AID 720675)
[9] = qHTS assay to test for compound auto fluorescence at 460 nm (blue) in HEK293 cells (AID 720678)
How it was run: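 HEK293 cells (2,000 per well, medium with 10% dialyzed FBS) attached for 4-5 hr at 37C, then received compound and stood overnight at 37C, 5% CO2. Blue fluorescence was read at Ex/Em 405/460 nm and expressed relative to triamterene.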

[10] = qHTS assay to test for compound auto fluorescence at 590 nm (red) in HEK293 cells (AID 720679)
How it was run: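 HEK293 cells (2,000/well, medium with 10% dialyzed FBS) attached for 4-5 hr at 37C, received 23 nL compound and were incubated overnight at 37C, 5% CO2. Red fluorescence was then read at 540/590nm Ex/Em, referenced to Rose Bengal sodium.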

| SMILES | Potency [1] | Potency [2] | Potency [3] | Potency [4] | Potency [5] | Potency [6] | Potency [7] | Potency [8] | outcome [9] | Potency [10] |
| --- | --- | --- | --- | --- | --- | --- | --- | --- | --- | --- |
| CCCCC(CC)COP(=O)(OCC(CC)CCCC)OCC(CC)CCCC (stereo not given) | inactive | inactive | inactive | inactive | inactive | inactive | inactive | inactive | inactive | inactive |
| c1ccncc1 | inactive | inactive | inactive | inactive | inactive |  | inactive | inactive | inactive |  |
| Cc1ncc[nH]1 | inactive | inactive | inactive | inactive | inactive | inactive | inactive | inactive | inactive | inactive |
| CC(CCC(=O)O)(c1ccc(O)cc1)c1ccc(O)cc1 | inactive | inactive | inactive | inactive | inactive | inactive | inactive | inactive | inactive |  |
| C=C(C)C1CC=C(C)CC1 (stereo not given) | inactive | inactive | inactive | inactive |  |  | inactive | inactive | inactive | inactive |
| COC(=O)c1ccccc1 | inactive | inactive | inactive | inactive | inactive | inactive | inactive | inactive | inactive | inactive |
| Nc1ncnc2nc[nH]c12 | inactive | inactive | inactive | inactive | inactive |  | inactive | inactive | inactive | inactive |
| CCOC(=O)C(C#N)=C(c1ccccc1)c1ccccc1 | inactive | inactive | inactive | inactive |  |  | inactive | inactive | inactive | inactive |
| O=CCc1ccccc1 | inactive | inactive | inactive | inactive | inactive | inactive and 54.5 µM (active) | inactive | inactive | inactive | inactive |
| CN(C)CCN(Cc1cccs1)c1ccccn1 | inactive | inactive | inactive | inactive | inactive | inactive | inactive | inactive | inactive |  |
| O=C(/C=C/c1ccccc1)OCc1ccccc1 | inactive | inactive | inactive | inactive |  |  | inactive | inactive | inactive |  |
| Nc1ccc(Cl)cc1Cl | inactive | inactive | inactive | inactive | inactive | inactive | inactive | inactive | inactive | inactive |
| O=Cc1ccccc1O | inactive | inactive | inactive | inactive | inactive | inactive | inactive | inactive | inactive |  |
| CCCCOCCOCCO | inactive | inactive | inactive | inactive | inactive | inactive | inactive | inactive | inactive | inactive |
| CCCCC(CC)COC(=O)c1ccc(N(C)C)cc1 (stereo not given) | inactive | inactive | inactive |  | inactive | 8.68 µM (active) and 21.7 µM (active) | inactive | inactive | inactive |  |
| O=S(=O)(O)c1ccc(O)cc1 | inactive | inactive | inactive |  | inactive | inactive | inactive | inactive | inactive | inactive |
| CCCCOCCOCCOCCO | inactive | inactive | inactive | inactive |  |  | inactive | inactive | inactive | inactive |

| SMILES | Potency [1] | Potency [2] | Potency [3] | Potency [4] | Potency [5] | Potency [6] | Potency [7] | Potency [8] | outcome [9] | Potency [10] |
| --- | --- | --- | --- | --- | --- | --- | --- | --- | --- | --- |
| Cc1ccc(C)c(O)c1C | inactive | inactive | inactive | inactive | inactive | inactive | inactive | inactive | inactive |  |
| COc1ccc(C(=O)CC(=O)c2ccc(C(C)(C)C)cc2)cc1 | inactive | inactive | inactive | inactive | inactive and 18.5 µM (active) | inactive and 16.5 µM (active) | inactive | inactive | inactive | inactive |
| CN(C)CCC=C1c2ccccc2CCc2ccccc21 | 61.1 µM (active) | inactive | inactive | inactive | inactive |  | inactive | inactive | inactive | inactive |
| Cc1cccc(N(C)C(=S)Oc2ccc3ccccc3c2)c1 | inactive | inactive | inactive and 17.2 µM (active) | inactive | 17.2 µM (active) | inactive and 21.7 µM (active) | inactive | inactive | inactive | inactive |
| CCC(C)(O)CCCC(C)C (stereo not given) | inactive | inactive | inactive | inactive | inactive | inactive | inactive | inactive | inactive |  |
| CC(C)(C)NC(=O)[C@H]1CC[C@H]2[C@@H]3CC[C@H]4NC(=O)C=C[C@]4(C)[C@H]3CC[C@]12C | inactive | inactive | inactive | inactive | inactive | inactive | inactive | inactive | inactive | inactive |
| CN1C(C(=O)Nc2ccccn2)=C(O)c2ccccc2S1(=O)=O | inactive | inactive | inactive | inactive | inactive | 5.69 µM (active) and 4.9 µM (active) | inactive | inactive | inactive |  |
| Cn1cnc([N+](=O)[O-])c1Sc1ncnc2nc[nH]c12 | 24.2 µM (active) | inactive | 680 nM (active) |  | inactive | 23.7 µM (active) | inactive | inactive | inactive | inactive |
| OC1CCCCCCCCCCC1 | inactive | inactive | inactive | inactive | inactive | 55 µM (active) and 54.5 µM (active) | inactive | inactive | inactive | inactive |
| CC(C)=CCCC(C)CCO (stereo not given) | inactive | inactive | inactive | inactive | inactive |  | inactive | inactive | inactive | inactive |
| COc1ccc(OC)c(C(O)CNC(=O)CN)c1 (stereo not given) | inactive | inactive | inactive | inactive | inactive | inactive | inactive | inactive | inactive | inactive |
| O=C(Nc1ccc([N+](=O)[O-])cc1Cl)c1cc(Cl)ccc1O | 298 nM (active) and 611 nM (active) | 75 nM (active) and inactive | 94.4 nM (active) and 96.9 nM (active) | 596 nM (active) and 2.43 µM (active) | inactive | 26.6 nM (active) and 9.7 nM (active) | inactive | inactive | inactive | inactive |
| O=C(c1ccccc1)c1ccc(O)cc1O | inactive | inactive | inactive | inactive |  | 27.8 µM (active) and 61.1 µM (active) | inactive | inactive | inactive | inactive |
| CCC(C)OC(=O)c1ccc(O)cc1 (stereo not given) | inactive | inactive | inactive | inactive |  | 24.5 µM (active) and 17.2 µM (active) | inactive | inactive | inactive |  |
| Cc1c(C(N)=O)cc([N+](=O)[O-])cc1[N+](=O)[O-] | inactive | inactive | inactive |  | inactive | inactive | inactive | inactive | inactive |  |
| O=C(Nc1ccc(Cl)cc1)Nc1ccc(Cl)c(Cl)c1 | 7.5 µM (active) and 5.42 µM (active) and 15.4 µM (active) | inactive | inactive | 9.44 µM (active) | 1.93 µM (active) | 150 nM (active) and 68.2 nM (active) and 86.3 nM (active) | inactive | inactive | inactive |  |
| Nc1ccc(S(=O)(=O)Nc2cnc3ccccc3n2)cc1 | inactive | inactive | inactive | inactive | inactive | inactive | inactive | inactive | inactive | inactive |
